# Test results as given in PubChem BioAssay (NCI).
# The panel holds about 83,000 compounds, 20% with a hit somewhere; the sample as a whole holds those more often.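 In brief: 96-well plates, 48 h treatment, single concentration, percent growth endpoint.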 A number with no mark means an inactive call. The source made the active and inactive calls. How the source made its calls: active means growth percent below 10; inactive means the rest.
# Tests used:
# Test in all cases: NCI-60 one-dose screen, 48 h (100 = growth as untreated, 0 = no growth, -100 = all killed)
# Settings in all cases: 10 µM unless noted
# NCI-H23 lung = tested on: NCI-H23 lung
# NCI-H226 lung = tested on: NCI-H226 lung
# NCI-H322M lung = tested on: NCI-H322M lung
# HOP-62 NSCLC = tested on: HOP-62 NSCLC
# NCI-H460 lung = tested on: NCI-H460 lung
# HOP-92 NSCLC = tested on: HOP-92 NSCLC
# NCI-H522 lung = tested on: NCI-H522 lung
# A549/ATCC NSCLC = tested on: A549/ATCC NSCLC
# 786-0 renal = tested on: 786-0 renal
# COLO 205 colon = tested on: COLO 205 colon
Structure (SMILES),growth (NCI-H23 lung),growth (NCI-H226 lung),growth (NCI-H322M lung),growth (HOP-62 NSCLC),growth (NCI-H460 lung),growth (HOP-92 NSCLC),growth (NCI-H522 lung),growth (A549/ATCC NSCLC),growth (786-0 renal),growth (COLO 205 colon)
Cn1cc(-c2nnc(-c3cn(C)c4ncccc34)s2)c2ccccc21,84.6%,96%,92.7%,65.8%,75.1%,30.2%,32.1%,57.6%,78.4%,64.1%
Cc1ccc(-c2cn(C/C=C3\C=CN(S(=O)(=O)c4ccccc4)CC3)nn2)cc1,96.1%,99.5%,95.8%,97.6%,99.1%,92.7%,93.3%,104%,101%,129%
C=CCc1nc2ccccc2s1,95.7%,101%,106%,100%,104%,98.6%,86.6%,103%,108%,113%
C#C[C@]1(O)CC[C@H]2[C@@H]3CC=C4c5nc(Nc6ccccc6[N+](=O)[O-])sc5CC[C@]4(C)[C@H]3CC[C@@]21C,86.5%,80.9%,72.9%,69.2%,55.7%,72.6%,73.4%,62.2%,5.63% (active),86.7%
O=C(OCc1ccc2c(Cl)cc(Cl)c(O)c2n1)N1CCN(C(=O)c2cc3cc(F)ccc3[nH]2)CC1,26.3%,2.12% (active),33.5%,6.32% (active),1.07% (active),39.2%,-19.1% (active),13.6%,79.2%,85.7%
Cc1cccc([N+](=O)[O-])c1I,105%,102%,112%,101%,111%,87.4%,93.8%,102%,108%,110%
CC1(C)NCCC[C@]2(C)[C@H]3C=CC4=C5C[C@](C)(CO)CC[C@]5(C)CC[C@@]4(C)[C@]3(C)CC[C@@H]12,-84.9% [100 µM] (active),-59.1% [100 µM] (active),-99.7% [100 µM] (active),-74.5% [100 µM] (active),-81.6% [100 µM] (active),-76.4% [100 µM] (active),-75.6% [100 µM] (active),-66.5% [100 µM] (active),-72% [100 µM] (active),-55.9% [100 µM] (active)
Cc1cc[n+](CCCCCCCCCC[n+]2ccc(C)cc2)cc1,68.8%,68.3%,109%,87.7%,98.7%,99.8%,91.6%,73.3%,97.5%,103%
O=C(CCCSc1nc(-c2ccccc2)cc(-c2ccccc2)n1)NO,-2.58% (active),-6.97% (active),12.6%,-8.18% (active),6.46% (active),-3.2% (active),-9.12% (active),-1.91% (active),7.15% (active),-14% (active)
CC1(C)CC[C@]23CC[C@]4(C)[C@H](CC[C@@H]5[C@@]6(C)C/C(=C/c7cccnc7)C(=O)C(C)(C)[C@@H]6CC[C@]54C)[C@H]2[C@H]1OC3=O,46.7% [100 µM],24.6% [100 µM],65.2% [100 µM],25.2% [100 µM],23.2% [100 µM],24.8% [100 µM],30.5% [100 µM],44.8% [100 µM],45.5% [100 µM],23.1% [100 µM]
COc1ccc2nc3cc(Cl)ccc3c(Nc3ccc(O)cc3)c2c1,72.8%,74.4%,90.5%,68.8%,23.1%,78.9%,72.5%,46.6%,84%,76.8%
O=S(=O)(NCCNc1nccc(-c2c(-c3cccc(F)c3)nc3occn23)n1)c1ccc(C(F)(F)F)cc1,98.5%,84.2%,89.3%,85.1%,98.9%,77.5%,74.4%,70%,78.7%,96%
C[n+]1c2ccccc2nc2c(N)cc(N)cc21,71.9%,37.2%,71.2%,56.6%,86.6%,84.2%,52.2%,82%,62.2%,49.8%
C=C(C)[C@@H]1CC[C@]2(C)[C@H](C(=O)C=C3[C@@H]4C[C@](C)(C(=O)N5CCN(C)CC5)CC[C@]4(C)CC[C@]32C)[C@@]1(C)CCC#N,-73.6% [100 µM] (active),-68.4% [100 µM] (active),-98.6% [100 µM] (active),-84.5% [100 µM] (active),-89.9% [100 µM] (active),-45.6% [100 µM] (active),-68.9% [100 µM] (active),-67.3% [100 µM] (active),-85.5% [100 µM] (active),-69.4% [100 µM] (active)
COc1cc2c(c(Br)c1N)-c1cc(Br)c(N)cc1C2=O,49.9%,-24.1% (active),71.2%,60.8%,45.7%,54.9%,70.5%,83.5%,58.8%,79.3%
O=C(NNc1ccc(-c2ccccc2)nn1)c1ccccc1,99.6%,102%,94.7%,104%,100%,91.6%,97.8%,106%,93.3%,107%
CN(C)CCCNc1nc(-c2cccc(C(Cl)(Cl)Cl)c2)nc(C(Cl)(Cl)Cl)n1,101%,109%,93.7%,111%,108%,53%,94.9%,105%,99%,119%
C#C[C@]1(O)CC[C@H]2[C@@H]3CC=C4c5nc(Nc6ccccn6)sc5CC[C@]4(C)[C@H]3CC[C@@]21C,34.7%,38.1%,35.8%,-10.4% (active),4.83% (active),-24.5% (active),-6.06% (active),14.5%,-69.6% (active),35%
Cc1ccc(S(=O)(=O)Oc2ccc([N+](=O)[O-])cc2[N+](=O)[O-])cc1,97%,68.9%,122%,115%,110%,65.3%,18.3%,104%,47.7%,85.8%
Cn1cc(-c2nnc(-c3cn(C)c4ncc(Br)cc34)o2)c2ccccc21,90.4%,93%,97.7%,82.5%,98.2%,77.1%,57.3%,87.4%,105%,76%
CCn1cc(-c2ccnc(NCCNS(=O)(=O)c3ccc(Br)cc3)c2)c(-c2cccc(OC)c2)n1,-96.1% (active),72.9%,85.3%,81.4%,78.4%,51.1%,56.7%,62.4%,71.3%,93.5%
CC/C=C(\C)C(CCC)(CN=O)C(=O)OCC (stereo not given),99.7%,109%,107%,93%,114%,102%,92.8%,85.8%,104%,104%
Cc1ncc(C(=O)Nc2ccc(CN3CCN(C)CC3)c(C(F)(F)F)c2)cc1C#Cc1c(N)ncc2ccc(C#N)cc12,35.8%,19.9%,34.4%,16.5%,43.4%,-8.03% (active),46.9%,34.4%,-51% (active),7.77% (active)
CCN(CCO)CCC(=O)c1ccc([N+](=O)[O-])cc1,102%,99.5%,101%,109%,111%,92.9%,100%,103%,103%,116%
COc1cc2c(cc1OC(C)=O)C(=O)CCCC2,93.6%,98.1%,89.9%,75.4%,105%,79%,78%,85.8%,86.9%,135%
Nc1cccc2c1C(=O)c1cccc(NC(=O)c3ccccc3)c1C2=O,29.9%,52.2%,-7.76% (active),38.7%,7.2% (active),53.2%,-28.5% (active),28.6%,37.5%,-11.5% (active)
